Assay [1] can be described thus: binders of probe aFSTL3 on microarray, primary screen, stem cell growth factor project, biochemical, small-molecule microarray, fluorescence 635/667 (AID 1064).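 Further: measures binding of the biotinylated anti-FSTL3 antibody to printed compounds.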 As to conditions: higher = more signal.
Assay [2] can be described thus: binders from COS7 lysate, DM2A8 probe, primary screen, torsin A project, cell lysate, small-molecule microarray, fluorescence 635/667 (AID 1065). The note with it: higher = more signal, COS7 lysate expressing mutant human TOR1A.
A short description of assay [3]: binders of probe aFGF2 on microarray, primary screen, stem cell growth factor project, biochemical, small-molecule microarray, fluorescence 635/667 (AID 1067).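 Further: measures binding of biotinylated aFGF2 protein to printed compounds on slides; z-score merges feature fluorescence and signal-to-noise across triplicate slides.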 The note with it: higher = more signal.
Assay [4] in a line: binders of probe aFGF10 on microarray, primary screen, stem cell growth factor project, biochemical, small-molecule microarray, fluorescence 635/667 (AID 1071).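 Further: score merges 667 nm spot intensity and signal to noise from triplicate slides.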 The note with it: higher = more signal.
Assay [5] concerns the target Neurogenic locus notch homolog protein 2 (Homo sapiens) (UniProt Q04721). The assay is described as follows: Notch2 binders on small-molecule microarrays, primary screen, biochemical, small-molecule microarray, 635 nm fluorescence, stem cell growth factors (AID 1073). The note with it: Notch2 binding, higher = more signal.
Assay [6] concerns the target Pro-neuregulin-1, membrane-bound isoform (Homo sapiens) (UniProt Q02297). The assay is described as follows: NRG1 binders on small-molecule microarrays, primary screen, psychiatric disease protein project, biochemical, small-molecule microarray, fluorescence 635/667 (AID 1075).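 Further: score combines 667 nm spot fluorescence with signal to noise.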 As to conditions: NRG1 binding, 635 nm fluorescence, higher = more signal.
The test system of assay [7] is Neuregulin-1 EGF-like domain. As to the kind of experiment: binders of neuregulin-1 EGF-like domain, primary screen, biochemical, small-molecule microarray, 635 nm fluorescence (AID 1081).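 Further: binding of the protein to compounds printed on small-molecule microarray slides.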 The note with it: small-molecule microarray binding, higher = more signal.
Assay [8] in a line: FRG1 promoter luciferase signal modulators, primary screen, FRG1 inhibition for FSHD, cell-based, C2C12 myotubes, firefly/Renilla luciferase, luminescence (AID 1084). The note with it: higher = more signal, called active from +8 up or from −8 down.
Assay [9] can be described thus: binders of probe aFST on microarray, primary screen, stem cell growth factor project, biochemical, small-molecule microarray, fluorescence 635/667 (AID 1086).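 Further: score merges 667 nm fluorescence with signal-to-noise of each printed compound spot.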 The note with it: higher = more signal.
The nature of assay [10]: binders of probe aHhip on microarray, primary screen, stem cell growth factor project, biochemical, small-molecule microarray, fluorescence 635/667 (AID 1087).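 Further: score merges spot fluorescence at 667nm with spot signal to noise ratio.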 As to conditions: higher = more signal.
Assay [11] concerns PRMT1 (protein arginine N-methyltransferase 1). The assay is described as follows: PRMT1 binders on small-molecule microarrays, primary screen, biochemical, small-molecule microarray, 635 nm fluorescence (AID 1088).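 Further: binding of Prmt1 protein to compounds spotted on small-molecule microarray slides.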 As to conditions: small-molecule microarray binding, higher = more signal.
Assay [12] is described as follows: yeast growth modulation, basal conditions, primary screen, YJM789 clinical isolate, OD600, 24 h (AID 1089).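 Further: growth of clinical yeast isolate S. cerevisiae YJM 789 seeded 1000 cells per well; test concentration not given here.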 The note with it: S. cerevisiae YJM789 growth, higher = more signal, called active from +8 up or from −8 down.
Assay [13] is described as follows: fission yeast growth modulation, primary screen, strain 972, OD600, 24 h, no modulator (AID 1090).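 Further: basal condition with compound alone and no growth modifier present; test concentration not given here.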 As to conditions: S. pombe 972 growth, higher = more signal, called active from +8 up or from −8 down.
The nature of assay [14]: S. cerevisiae growth modulation with rapamycin, primary screen, strain BY4716, OD600, 96 h (AID 1091). Further: test concentration not given here. As to conditions: higher = more signal, called active from +8 up or from −8 down.
The target in assay [15] is Torsin-1A-interacting protein 2 (Homo sapiens) (UniProt Q8NFQ8). The assay is described as follows: LULL1 binders on small-molecule microarray, primary screen, cell lysate, human LULL1 lysate, 635/667 nm fluorescence (AID 1092).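 Further: probe is lysate of COS7 cells overexpressing human LULL1; score merges per-feature 667 nm fluorescence with signal-to-noise.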 As to conditions: hLULL1 lysate binding, 635 nm fluorescence, higher = more signal.
Sequence of Torsin-1A-interacting protein 2 (Homo sapiens) (Q8NFQ8 whole entry, looked up): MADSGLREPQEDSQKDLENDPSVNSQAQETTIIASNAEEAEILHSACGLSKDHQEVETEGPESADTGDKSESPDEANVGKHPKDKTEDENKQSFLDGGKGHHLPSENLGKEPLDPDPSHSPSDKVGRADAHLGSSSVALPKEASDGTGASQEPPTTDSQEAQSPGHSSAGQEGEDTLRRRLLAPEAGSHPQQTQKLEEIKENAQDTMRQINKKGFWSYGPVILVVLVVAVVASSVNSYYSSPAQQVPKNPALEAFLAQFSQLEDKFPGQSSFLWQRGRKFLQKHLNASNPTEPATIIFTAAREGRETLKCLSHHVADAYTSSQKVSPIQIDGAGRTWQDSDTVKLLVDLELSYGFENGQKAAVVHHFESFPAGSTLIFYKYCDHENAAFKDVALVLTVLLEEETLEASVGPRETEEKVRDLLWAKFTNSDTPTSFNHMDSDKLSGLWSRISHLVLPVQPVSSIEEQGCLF
Assay [16] is described as follows: E. coli growth modulation, two-sided OD650, primary screen, E. coli filamentation project, strain DRC41, 24 h (AID 1093).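 Further: MC1000 strain lacking acrAB efflux and sulA so SOS filamentation is blocked; test concentration not given here.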 The note with it: OD650, 24 h, higher = more signal, called active from +8 up or from −8 down.
Assay [17] in a line: small-molecule microarray binders of probe aLefty2, primary screen, biochemical, biotinylated probe, 635/667 nm fluorescence (AID 1094).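 Further: score merges spot fluorescence near 667 nm with spot signal-to-noise ratio.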 The note with it: higher = more signal.
In assay [18] the test system is Noggin (protein binding on small-molecule microarray). As to the kind of experiment: Noggin binders on small-molecule microarray, primary screen, biochemical, 635/667 nm fluorescence (AID 1095).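 Further: score merges 667 nm feature fluorescence with signal to noise over triplicate slides.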 As to conditions: 635 nm fluorescence, higher = more signal.
Assay [19] deals with Neurogenic locus notch homolog protein 3 (Homo sapiens) (UniProt Q9UM47). As to the kind of experiment: NOTCH3 binders on small-molecule microarray, primary screen, biochemical, 635/667 nm fluorescence (AID 1096). As to conditions: NOTCH3 binding, 635 nm fluorescence, higher = more signal.
Sequence of Neurogenic locus notch homolog protein 3 (Homo sapiens) (Q9UM47 whole entry, looked up): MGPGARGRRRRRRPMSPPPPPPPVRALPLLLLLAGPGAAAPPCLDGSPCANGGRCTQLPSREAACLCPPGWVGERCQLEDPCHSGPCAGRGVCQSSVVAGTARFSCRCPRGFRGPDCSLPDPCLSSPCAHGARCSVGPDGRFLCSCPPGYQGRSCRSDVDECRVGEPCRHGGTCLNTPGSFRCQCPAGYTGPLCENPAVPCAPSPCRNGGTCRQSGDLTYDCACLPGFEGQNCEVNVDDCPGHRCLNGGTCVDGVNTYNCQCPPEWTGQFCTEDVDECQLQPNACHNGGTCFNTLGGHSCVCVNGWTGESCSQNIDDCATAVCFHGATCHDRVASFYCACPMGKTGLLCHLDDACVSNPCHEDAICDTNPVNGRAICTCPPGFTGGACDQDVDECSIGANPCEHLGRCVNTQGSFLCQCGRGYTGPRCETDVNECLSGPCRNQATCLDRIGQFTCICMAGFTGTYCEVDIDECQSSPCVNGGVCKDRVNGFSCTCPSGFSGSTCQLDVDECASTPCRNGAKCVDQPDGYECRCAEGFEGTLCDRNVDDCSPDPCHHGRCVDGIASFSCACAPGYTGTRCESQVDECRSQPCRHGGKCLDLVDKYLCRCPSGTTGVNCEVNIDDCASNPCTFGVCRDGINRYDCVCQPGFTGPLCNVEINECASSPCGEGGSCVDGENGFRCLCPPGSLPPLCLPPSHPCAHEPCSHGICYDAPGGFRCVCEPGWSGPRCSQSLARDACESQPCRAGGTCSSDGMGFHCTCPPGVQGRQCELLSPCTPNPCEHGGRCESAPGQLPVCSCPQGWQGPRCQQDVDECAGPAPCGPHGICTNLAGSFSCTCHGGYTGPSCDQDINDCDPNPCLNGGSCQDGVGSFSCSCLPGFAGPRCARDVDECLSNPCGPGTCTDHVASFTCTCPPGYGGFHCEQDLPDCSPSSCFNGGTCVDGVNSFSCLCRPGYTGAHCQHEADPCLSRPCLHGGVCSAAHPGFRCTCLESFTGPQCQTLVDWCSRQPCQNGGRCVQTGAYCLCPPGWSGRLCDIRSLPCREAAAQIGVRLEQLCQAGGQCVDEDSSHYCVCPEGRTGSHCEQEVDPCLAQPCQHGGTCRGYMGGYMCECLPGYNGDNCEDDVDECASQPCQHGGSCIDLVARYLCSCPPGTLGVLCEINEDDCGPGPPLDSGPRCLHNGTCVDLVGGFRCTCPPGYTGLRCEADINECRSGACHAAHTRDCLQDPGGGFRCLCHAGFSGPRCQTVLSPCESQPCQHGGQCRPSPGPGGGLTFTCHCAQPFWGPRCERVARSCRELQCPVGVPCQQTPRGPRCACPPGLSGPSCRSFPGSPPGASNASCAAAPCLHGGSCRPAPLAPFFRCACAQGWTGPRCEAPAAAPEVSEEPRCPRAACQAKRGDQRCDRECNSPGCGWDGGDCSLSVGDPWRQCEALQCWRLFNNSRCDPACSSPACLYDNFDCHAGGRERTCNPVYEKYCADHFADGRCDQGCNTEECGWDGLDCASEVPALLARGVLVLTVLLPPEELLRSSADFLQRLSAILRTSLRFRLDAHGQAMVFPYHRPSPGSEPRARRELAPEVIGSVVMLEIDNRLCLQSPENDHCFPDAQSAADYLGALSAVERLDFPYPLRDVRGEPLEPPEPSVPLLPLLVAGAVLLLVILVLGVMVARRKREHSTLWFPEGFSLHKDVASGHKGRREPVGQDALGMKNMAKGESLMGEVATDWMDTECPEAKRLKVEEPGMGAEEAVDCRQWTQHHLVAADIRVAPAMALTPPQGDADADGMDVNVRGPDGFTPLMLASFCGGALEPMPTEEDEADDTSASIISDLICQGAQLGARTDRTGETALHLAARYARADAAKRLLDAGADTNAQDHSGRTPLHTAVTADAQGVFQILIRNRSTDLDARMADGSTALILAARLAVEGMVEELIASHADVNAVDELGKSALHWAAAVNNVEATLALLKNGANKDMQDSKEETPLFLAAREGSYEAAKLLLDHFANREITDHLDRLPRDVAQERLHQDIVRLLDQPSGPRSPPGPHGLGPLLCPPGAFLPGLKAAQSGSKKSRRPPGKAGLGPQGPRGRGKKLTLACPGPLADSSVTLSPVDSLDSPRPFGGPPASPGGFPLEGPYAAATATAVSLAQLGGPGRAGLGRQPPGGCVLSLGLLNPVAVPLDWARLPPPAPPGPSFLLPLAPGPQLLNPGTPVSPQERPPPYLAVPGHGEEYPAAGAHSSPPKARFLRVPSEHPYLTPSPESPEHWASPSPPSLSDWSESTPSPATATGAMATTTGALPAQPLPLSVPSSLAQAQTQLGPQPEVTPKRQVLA
Assay [20] is described as follows: small-molecule microarray binders of probe aEGFR, primary screen, biochemical, biotinylated probe, 635/667 nm fluorescence (AID 1097).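 Further: probe is a biotinylated anti-EGFR antibody binding compounds printed on slides; score combines fluorescence near 667 nm and signal to noise of each spot.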 The note with it: higher = more signal.

Five molecules from PubChem BioAssay can be followed below.

Activity calls are given as the source filed them.

Sequence of Pro-neuregulin-1, membrane-bound isoform (Homo sapiens) (Q02297 whole entry, looked up, the tested form may be a part, canonical isoform): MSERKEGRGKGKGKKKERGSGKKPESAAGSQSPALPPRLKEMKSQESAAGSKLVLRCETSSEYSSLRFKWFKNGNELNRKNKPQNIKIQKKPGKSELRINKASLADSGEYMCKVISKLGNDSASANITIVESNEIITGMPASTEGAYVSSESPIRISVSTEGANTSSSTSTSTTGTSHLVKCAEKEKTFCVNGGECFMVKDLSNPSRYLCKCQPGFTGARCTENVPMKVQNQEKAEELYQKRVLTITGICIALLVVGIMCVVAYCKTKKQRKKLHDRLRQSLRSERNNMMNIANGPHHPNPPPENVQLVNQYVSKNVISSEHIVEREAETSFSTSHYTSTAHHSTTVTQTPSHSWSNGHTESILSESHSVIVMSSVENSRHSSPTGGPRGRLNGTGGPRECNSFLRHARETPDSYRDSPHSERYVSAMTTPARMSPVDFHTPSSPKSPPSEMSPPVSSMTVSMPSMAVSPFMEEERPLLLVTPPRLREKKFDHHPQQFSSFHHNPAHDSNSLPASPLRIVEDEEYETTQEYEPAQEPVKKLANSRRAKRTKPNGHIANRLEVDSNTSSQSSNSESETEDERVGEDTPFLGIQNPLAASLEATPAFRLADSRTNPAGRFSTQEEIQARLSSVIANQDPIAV

With `CC(=O)OC(C/C=C\B1OC(C)(C)C(C)(C)O1)c1ccccc1` (stereo not given), the composite z-score in assay [1] is 0.696; in [2], 0.0193; in assay [3] it was -0.038; in [4], -1.06; in assay [5], -0.542; in assay [6], -0.451. Further, the composite z-score in [7] was -0.679; in [9] it was -0.0273; in assay [10] it was -0.353; in assay [11] it was -0.0413; in assay [15] it was -0.126; in assay [17], -0.0231. Further, the composite z-score was -0.502 in assay [18], -0.761 in assay [19] and -0.268 in assay [20]. Also, the z-score is -1.52 (inactive) in [8]; -2.82 (inactive) in assay [12]; -4.32 (inactive) in [13]; -3.49 (inactive) in assay [14]; -3.15 (inactive) in assay [16].

On to `CC(C)NC(=O)[C@@H]1c2ccccc2C(=O)N(Cc2cc(F)cc(C(F)(F)F)c2)[C@H]1c1ccc(CO)cc1`, for which the composite z-score in assay [1] was 1.02; in assay [2], -0.197; in assay [3], -0.141; in assay [4], -1.12; in [5] it was -0.636; in assay [6] it was 0.433. The composite z-score in assay [7] was 0.844; in assay [9] it was 0.136; in assay [10] it was -0.149; in [11], -0.305; in assay [15], 2.48; in assay [17], 0.0071. The figures for the composite z-score in [18], in assay [19] and in assay [20] were -1.34, -0.706 and 0.0629, respectively. For the same molecule, the z-score in assay [8] is 0.842 (inactive); in assay [12], -0.354 (inactive); in [13], -0.92 (inactive); in [14], -1.17 (inactive); in [16], 1.52 (inactive).

Consider `CC(C)(C)OC(=O)CC[C@@]1(C(=O)N2CCOCC2)N=C(c2ccc(OCCCO)cc2)O[C@@H]1c1ccccc1`, for which the composite z-score in assay [1] was 1.19; in assay [2], 0.426; in [3] it was 0.088; in assay [4], 0.435; in assay [5], 1.07; in [6], 2.16. In addition, the composite z-score is 1.36 in assay [7]; 0.517 in assay [9]; 0.28 in assay [10]; 1.58 in assay [11]; 3.95 in [15]; 0.32 in assay [17]. Besides, the figures for the composite z-score in assay [18], in assay [19] and in assay [20] were 0.743, 0.274 and 0.233, respectively. The z-score in assay [8] is -1.79 (inactive); in assay [12] it was 0.153 (inactive); in assay [13], -0.0631 (inactive); in assay [14] it was 0.248 (inactive); in assay [16], 1.32 (inactive).

As for `CCCCC(=C=CC[C@H](O)c1cccc(OCCO)c1)CCO`, the composite z-score in assay [1] was -0.0452; in assay [2], -0.0768; in assay [3] it was -0.0976; in assay [4], -0.662; in assay [5], -0.854; in assay [6], 0.52. Further, the composite z-score is 0.519 in assay [7]; -0.101 in [9]; 0.0623 in [10]; -0.19 in assay [11]; 1.33 in [15]; -0.12 in [17]. Further, the composite z-score in assay [18] is 0.0201; in assay [19], -0.498; in [20] it was -0.268. In addition, the z-score is 0.125 (inactive) in [8]; 0.166 (inactive) in assay [12]; -0.486 (inactive) in assay [13]; -1.16 (inactive) in [14]; 1.11 (inactive) in assay [16].

Consider `C=C(COC)C(=O)CC[C@H](OC(=O)c1cccnc1)c1cccc(OCCO)c1`, for which the composite z-score was 0.822 in [1]; 1.9 in [2]; 0.119 in assay [3]; 0.833 in [4]; -0.381 in [5]; -0.318 in [6]. For the same molecule, the composite z-score was determined as 0.0423 in [7]; 0.331 in assay [9]; 0.503 in assay [10]; 1.36 in [11]; 0.241 in assay [15]; 0.649 in assay [17]. In addition, the values for the composite z-score in assay [18], in [19] and in assay [20] were 1.29, 0.176 and 0.431, respectively. Besides, the z-score in assay [8] was 0.0417 (inactive); in assay [12], 1.25 (inactive); in [13] it was -0.231 (inactive); in assay [14] it was 1.56 (inactive); in assay [16] it was 1.18 (inactive).
